# Compound activity: PubChem BioAssay, National Center for Advancing Translational Sciences (NCATS)
# ALDH1A1 inh = inhibitors of human aldehyde dehydrogenase 1A1. P00352. Purified ALDH1A1, NADH fluorescence, propionaldehyde substrate. Potency, µM (top dose mostly 75.3 µM), usual class: inhibitors. 220,000 tested, 7.3% active. AID 1030; active means well fitted inhibition curve with a large enough effect, not every such curve was filed as active; inconclusive means small, poorly fitted or top-dose-only effect, or another doubt; inactive means no such curve, though single readings can be large or run the other way
# GLA inh pH 4.5 = inhibitors of human alpha-galactosidase A at pH 4.5 | P06280 | purified enzyme, 4-MU-alpha-Gal fluorescence, pH 4.5 | activity change, negative = inhibition, % at 105 µM | 230,000 tested, under 10 active | AID 1467
# ALOX12 inhib = blocks human 12-lipoxygenase activity; purified 12-hLO, xylenol orange hydroperoxide absorbance; P18054; Potency, µM (highest dose often 57.1 µM), hits mostly inhibitors; 150,000 tested, 0.12% active; further: nearly all actives have a fitted effect of over 55% in size
#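 Hydroperoxide output read as Fe(III)-xylenol orange absorbance, 573-to-405 nm ratio, after 30 min reaction with 40 uM arachidonic acid. Enzyme: 150 nM purified human 12hLO, 15 min compound preincubation; 25 mM Hepes pH 7.0, room temperature.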
# PNC inhibitor = inhibitors of perinucleolar compartment assembly; activity change (PNC), negative = inhibition, % at 10 µM; AID 2417; PC3M PTB-GFP, PNC prevalence imaging, 16 h; stronger effect = lower value; 140,000 tested, 3.1% active;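 active means readout at or below -70, meaning at least 70% loss of cells showing the perinucleolar compartment, a nuclear body marking cancer cells; inconclusive means readout between -30 and a set limit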
#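 Read-out is percentage of cells bearing a perinucleolar compartment, from automated 20x imaging of fixed, Hoechst-stained PC3M PTB-GFP cells. Cells were seeded 4 h, then exposed 16 h to compound (23 nl of library stock) in duplicate plates.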
# HPGD inh = HPGD (human) dehydrogenase inhibition | purified HPGD, NADH fluorescence kinetic, PGE2 substrate | P15428 | 150,000 tested, 4.3% active | Potency, µM, actives largely listed as inhibitors | AID 894; active means well fitted inhibition curve with a large enough effect, not every such curve was filed as active; inconclusive means small, poorly fitted or top-dose-only effect, or another doubt; inactive means no such curve, though single readings can be large or run the other way
# Target sequence (P15428 whole entry, looked up): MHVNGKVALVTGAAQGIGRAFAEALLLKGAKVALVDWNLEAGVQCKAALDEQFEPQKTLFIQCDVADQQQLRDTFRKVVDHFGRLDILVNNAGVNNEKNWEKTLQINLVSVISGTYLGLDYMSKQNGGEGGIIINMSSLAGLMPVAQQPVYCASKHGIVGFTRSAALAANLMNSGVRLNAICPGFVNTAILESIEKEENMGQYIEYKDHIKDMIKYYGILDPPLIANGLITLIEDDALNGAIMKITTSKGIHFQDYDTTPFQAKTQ
#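 NADH formation kinetics: reaction with 30 uM PGE2 and 1 mM NAD+ (final), 20 nM enzyme, Tris-HCl pH 8 with Tween 20, after 15 min compound preincubation at room temperature. Fluorescence change, last versus first of five reads.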
# aGal spleen mod = inhibitors or activators of human alpha-galactosidase in spleen homogenate. AID 2107. Potency, µM (top dose mostly 80 µM), most hits filed as inhibitors. P06280. human spleen homogenate, 4MU-alpha-Gal fluorescence, 40 min. 240,000 tested, 0.008% active
# Target sequence (P06280 32-429 limits assumed): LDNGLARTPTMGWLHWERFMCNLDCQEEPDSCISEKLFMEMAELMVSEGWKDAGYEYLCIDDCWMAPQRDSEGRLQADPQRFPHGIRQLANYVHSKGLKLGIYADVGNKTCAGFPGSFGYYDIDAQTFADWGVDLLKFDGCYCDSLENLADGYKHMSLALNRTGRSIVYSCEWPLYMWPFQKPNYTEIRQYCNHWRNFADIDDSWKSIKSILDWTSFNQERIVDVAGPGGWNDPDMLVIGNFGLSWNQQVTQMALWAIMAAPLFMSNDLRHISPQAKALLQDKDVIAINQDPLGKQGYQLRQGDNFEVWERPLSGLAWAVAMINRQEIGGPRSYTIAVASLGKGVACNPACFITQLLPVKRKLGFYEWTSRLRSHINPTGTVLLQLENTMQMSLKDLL
#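 Fluorogenic readout (Ex 365/Em 440 nm) of 4-methylumbelliferone released from 1 mM 4-MU-alpha-galactoside by spleen homogenate, 40 min at 37C, pH 5.0. Data normalized to no-enzyme and enzyme controls; Hill-equation AC50 from compound titrations.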
# Hits are given with their value; i = inactive; ? = inconclusive; nt = no result given; [ ] = dose if it differs, or a comment. Compounds with a hit are over-represented: about 10% of the library has one in this group of screens. Unless noted, the call rests on the fitted dose curve; in most records, active means well fitted curve in the direction sought with a large enough effect; inconclusive means small, poorly fitted or top-dose-only effect, or another doubt; inactive means no such curve, though single readings can be large; an effect the other way counts as inactive or inconclusive.
SMILES,ALDH1A1 inh,GLA inh pH 4.5,ALOX12 inhib,PNC inhibitor,HPGD inh,aGal spleen mod
CCCNC(=O)OC[C@H]1O[C@@H](CCO/N=C\[C@@H](NS(=O)(=O)c2ccc(C)cc2)[C@H](C)/C=C\CC(=O)OC)C=C[C@@H]1Oc1ccc(OC)cc1,?,nt,nt,nt,nt,i[17.5 µM]
CSc1nncc(/C(C)=N\Nc2ccccc2C)n1,?,i,i,i,i,i
C=Cc1ccc(S(=O)(=O)O)cc1,nt,nt,nt,nt,nt,i
CC1(C)CC(=O)C(N=Nc2ccc(Br)cc2)=C(O)C1,nt,i,nt,nt,nt,i
Cc1ccc(NC(NC(=O)Cc2ccccc2)C(Cl)(Cl)Cl)cc1 (centres undefined),i,i,i,-111,i,i
NCC1O[C@@H](OC2C(N)C[C@H](N)[C@@H](O[C@H]3OC(CO)C(O)C(N)C3O)C2O)C(O)C(O)C1O (some centres undefined),i,i,i,nt,i,i
O=C(NCc1cccs1)C(=O)NCC1OCCCN1S(=O)(=O)c1ccccc1 (centres undefined),i,i,i,-90,i,i
CCNC(=O)/C(=C/c1ccco1)NC(=O)/C=C/c1ccccc1,?,i,?,i,18µM,i
CC1OCC23CC[C@@]4(C)CCC(C)(C)C[C@H]4[C@]2(C)CCC12C3CC[C@@]1(C)C2C(=O)CC(=O)[C@@H]1C (some centres undefined),i,i,nt,nt,i,i
COc1ccc(NC(=O)CCCN2C(=O)C3C4C=CC(C4)C3C2=O)c(OC)c1 (centres undefined),13µM,i,i,?,i,i
O=S(=O)(O)O,?,nt,i,nt,i,i
Cc1cc(N2CCCC2)nc(SCC(=O)c2ccccc2)n1,i,i,i,i,i,i
CCCn1c(C)nc2c(NCCCN3CCCCC3C)nc(C)nc21 (centres undefined),i,i,i,nt,i,i
O=C(c1ccccc1-c1nc(-c2ccc(F)cc2)no1)N1CCCC1,?,i,i,-100,i,i
N/N=C1/c2ccccc2N[C@H]1OC(=O)Nc1ccccc1,i[13.5 µM],nt,i[11.4 µM],nt,i,nt
O=C1CC(Cc2ccccc2)C(=O)N1CCc1ccc2c(c1)OCO2 (centres undefined),18µM,i,i,i,i,i
O=C(O)c1ccc(N/N=C/c2ccc(OC(=O)c3ccccc3Cl)cc2)cc1,i,i,i,?,25µM,i
NNC(=O)c1ccccc1-n1cccc1,?,i,nt,nt,nt,i
COc1cccc(NC(=O)/C=C\c2ccc(Cl)cc2)c1,?,i,i,nt,i,i
CCCn1c(C)nc2c(N3CCC(N4CCN(C)CC4)CC3)nc(C)nc21,i,i,i,nt,i,i
CCCNC(=O)OC[C@@H]1O[C@H](CCO/N=C2\c3cc(OC)ccc3O[C@H](c3cccc(OC)c3)[C@H]2O)C=C[C@@H]1Oc1ccc(OC)cc1,i[13.5 µM],nt,nt,nt,nt,i[17.5 µM]
C=CCC(O)[C@H](Cc1cnc2ccccc2c1)[C@H](/C=C/CCCC)c1ccccc1 (some centres undefined),nt,nt,nt,nt,nt,i
CC(=O)N1CCC2(CCN(Cc3ccncc3)CC2)CC1,i,nt,i,nt,i,i
C[C@@H]1OC(Oc2ccccc2-c2cc(=O)c3c(O)cc(O)c([C@@H]4O[C@H](CO)[C@@H](O)[C@H](O)[C@H]4O)c3o2)[C@H](O)[C@H](O)[C@H]1O (some centres undefined),nt,nt,nt,nt,nt,i
Oc1ccc(/C=N/Nc2nccnc2Cl)c(O)c1,?,i,i,i,28µM,i
SMILES,ALDH1A1 inh,GLA inh pH 4.5,ALOX12 inhib,PNC inhibitor,HPGD inh,aGal spleen mod
CCOc1ccccc1Nc1nc(-c2sc(NC(=O)c3ccco3)nc2C)cs1,i,i,i,i,i,i
O=c1c(-c2ccccc2)nc2cnc(Oc3ccccc3)nc2n1Cc1cccs1,?,nt,i,nt,i,i
CC(=O)c1ccc(C2C=CC(Oc3ccc(F)cc3C)C(CO)O2)cc1 (centres undefined),i[13.5 µM],nt,nt,nt,nt,i[17.5 µM]
Cc1ccc(S(=O)(=O)N[C@H](CO)C(=O)O)cc1,i[13.5 µM],nt,i[11.4 µM],nt,i,nt
CC(=O)Nc1cccc(Oc2ccc3c(c2)C(=O)N(CCC(=O)O)C3=O)c1,i,i,i,i,25µM,i
Cl/C(=C\n1cncn1)c1ccc(Cl)cc1Cl,?,i,i,nt,14µM,i
COc1ccc(Oc2coc3cc(OC(=O)/C=C/c4ccccc4)ccc3c2=O)cc1,i,i,i,-81,i,i
CCOc1cccc(C(=O)NC(=S)Nc2cccc(C)c2)c1,8.9µM,i,?,i,i,i
CC(=O)NC(C)C(=O)OCC(=O)c1ccc(-c2ccccc2)cc1 (centres undefined),?,i,nt,nt,nt,i
CC1CCC2C(=O)N(c3ccc(C(=O)NCc4ccccc4)cc3)C(=O)C2C1 (centres undefined),?,i,i,i,i,i
O=C(O)CCC(=O)c1ccc2c(c1)OCCO2,i,i,i,i,i,i
C=CCN1C(c2ccccc2)=CS/C1=C(\C#N)c1nnc2n1CCCCC2,17.8µM,i,i,i,25.1µM,i
O=C(CC(c1ccccc1)c1ccccc1O)NCc1ccco1 (centres undefined),i,i,i,i,15.8µM,i
Oc1ccc(CNc2ccccc2F)c2cccnc12,8.9µM,i,?,i,i,i
O=C(Nc1nccs1)c1cc(-c2ccccc2)nc2ccccc12,i,i,i,i,18µM,i
Cc1sc(NC(=O)c2cccs2)c(C(N)=O)c1C,11µM,i,i,i,25µM,i
COc1ccc(-n2nnnc2-c2cccc(OC)c2)cc1,i,i,i,-83,i,i
COC(=O)c1ccc(C)c(NS(=O)(=O)c2ccc(C)c([N+](=O)[O-])c2)c1,?,i,i,i,i,i
O=C(O)CC/C(=N\NC(=O)c1ccccc1Br)c1ccccc1,i,i,i,i,i,i
Cc1cccc(NC(=O)CC(C)(C)C)c1,i,i,i,?,16µM,i
COc1ccc(C2C(C(=O)N3CCCCC3)c3ccccc3C(=O)N2C)cc1 (centres undefined),14µM,i,i,i,nt,i
COc1cc(/C=C(\C#N)c2nc3ccccc3[nH]2)c([N+](=O)[O-])cc1OCc1ccccc1,0.56µM,i,i,i,?,i
CC(C)(C)NS(=O)(=O)c1ccc(Oc2ncc(C(F)(F)F)cc2Cl)cc1,i,i,i,i,i,i
Cc1ccccc1C(=O)Nc1cccc(C(=O)N/N=C/c2cc(Cl)cc([N+](=O)[O-])c2O)c1,1.3µM,i,nt,nt,nt,i
Cc1cc2c(cc1Cl)C(c1ccccc1C)CC(=O)O2 (centres undefined),?,i,i[0.00818 µM],nt,i,i
SMILES,ALDH1A1 inh,GLA inh pH 4.5,ALOX12 inhib,PNC inhibitor,HPGD inh,aGal spleen mod
O=C(Nc1ccc(Br)cc1F)c1cccnc1,i,i,i,i,i,i
COc1ccc(N=NC2=C(O)CC(C)(C)CC2=O)c(OC)c1,0.282µM,i,i,i,i,i
Cc1ccc(NC(=S)Nc2cccc3cnccc23)cc1,13µM,i,nt,nt,nt,i
CCCN(CCC)C(=O)CSc1nc2ccccc2c(=O)n1CC1COc2ccccc2O1 (centres undefined),11µM,i,i,i,i,i
Cc1cc(C(=O)CSc2nnc(-c3ccccc3F)o2)c(C)n1Cc1cccs1,i,i,i,?,i,i
COc1ccccc1C1=Nn2c(COc3ccccc3)nnc2SC1,14µM,i,nt,nt,nt,i
COC(=O)C1=C(C)N(Cc2ccccc2)[C@]23O[C@](C(=O)OC)(C(=O)N2C1c1ccccc1)C(c1ccccc1)C3C(=O)c1ccccc1 (some centres undefined),i[13.5 µM],nt,nt,nt,nt,i[17.5 µM]
Clc1ccc(OCCCN2CCCCC2)c(Br)c1,i,i,i,i,i,i
